# Assay outcomes: PubChem, National Center for Advancing Translational Sciences (NCATS)
# A selection: hits, their analogues and other compounds. The true share with any hit is near 7.3%.
# NPC1 promoter act: NPC1 promoter activation | Huh7 NPC1 promoter luciferase reporter, 24 h | Potency, µM (titrated, usually from 9.22 µM), for the others: at the top dose activation, most hits filed as activators | 320,000 tested, 2.4% active | AID 485313; note: % of control where 0% means no effect; nearly all actives have a fitted effect of over 60% in size
#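 Huh7 reporter cells (NPC1 promoter driving luciferase) are dosed with compound for 24 h at 37 °C, 5% CO2; luciferase detection reagent is then added and luminescence measured after 10 min at ambient temperature.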
# uPA generation: inhibitors of cell surface uPA generation. cell surface uPA generation assay, qHTS. Potency, µM (doses to about 38.3 µM), inactives show top-dose activity change, negative = inhibition, hits mostly inhibitors. 330,000 tested, 0.31% active. AID 540303; active = well fitted inhibition curve with a large enough effect; inconclusive = small, poorly fitted or top-dose-only effect; inactive = no such curve, though single readings can be large or run the other way; tested in mouse RAW 264.7 cells; note: % is set by controls: 0 for no effect and ±100 for the full control effect; nearly all actives have a fitted effect of over 55% in size
# SMN2 splice enh: enhancers of SMN2 splice variant expression | HEK293 SMN2-luciferase splicing reporter, luminescence, 30-36 h | Potency, µM (top dose mostly 46.1 µM), for the others: top-dose activity change, positive = activation, hits mostly activators | 210,000 tested, 2.8% active | AID 1458; note: % of control where 0% means no effect; nearly all actives have a fitted effect of over 55% in size
#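 HEK293 cells carry an SMN2 minigene-luciferase reporter in which exon 7 inclusion puts luciferase in frame. Cells were seeded at 2000 cells/well, attached for 10-12 hours, then exposed to compounds for 30-36 hours at 37C before ONE-Glo luminescence.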
# ELG1 genotoxic: genotoxicity induction in ELG1-luciferase HEK293T cells. HEK293T ELG1-luciferase reporter, luminescence, 16 h. 330,000 tested, 1.3% active. Potency, µM (series often up to 46 µM), for the others: top-dose activity change, positive = activation, most hits filed as activators. AID 504466; note: % of control where 0% means no effect; nearly all actives have a fitted effect of over 60% in size
#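 Screening used a luciferase reporter fused to human ELG1 in HEK293T cells. Luminescence was read on a CCD plate imager after 16 hr exposure and 30 min ONE-Glo incubation.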
# FLuc modulator: counter-screen for miR-21 project: firefly luciferase inhibitors or activators; purified FLuc, Km substrates, luminescence inhibition; P08659; AID 588342; 360,000 tested, 6.9% active; Potency, µM (doses to about 57.5 µM), for inactives: at the highest dose activity change, negative = inhibition, usual class: inhibitors;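 note: plate controls were vehicle for no effect and reference inhibitor for full effect; nearly all actives have a fitted effect of over 55% in size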
# Target sequence (P08659 whole entry, looked up): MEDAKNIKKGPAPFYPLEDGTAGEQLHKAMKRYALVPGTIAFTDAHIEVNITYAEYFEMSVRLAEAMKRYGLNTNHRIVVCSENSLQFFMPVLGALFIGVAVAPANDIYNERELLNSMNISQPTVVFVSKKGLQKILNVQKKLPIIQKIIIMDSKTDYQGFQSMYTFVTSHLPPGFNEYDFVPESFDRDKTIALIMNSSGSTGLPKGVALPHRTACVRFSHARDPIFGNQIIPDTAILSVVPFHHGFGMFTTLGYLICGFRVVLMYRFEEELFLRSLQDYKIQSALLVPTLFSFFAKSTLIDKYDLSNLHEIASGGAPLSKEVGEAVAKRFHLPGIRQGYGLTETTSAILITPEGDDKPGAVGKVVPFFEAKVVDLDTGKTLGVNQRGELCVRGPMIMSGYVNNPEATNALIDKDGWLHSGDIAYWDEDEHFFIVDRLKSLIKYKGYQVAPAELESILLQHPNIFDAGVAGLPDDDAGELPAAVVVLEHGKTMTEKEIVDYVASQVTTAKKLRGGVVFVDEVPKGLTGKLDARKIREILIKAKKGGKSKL
#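 Purified P. pyralis luciferase, 10 nM final, with Km-level 10 uM D-luciferin and 10 uM ATP in 50 mM Tris acetate pH 7.5, 10 mM Mg acetate, 0.01% Tween-20, 0.05% BSA; 6-point qHTS titration about 60 µM downward; luminescence read.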
# Rab9 prom act: Rab9 promoter activation | Huh7 Rab9 promoter-luciferase reporter, luminescence, 24 h | Potency, µM (doses to about 9.22 µM), for inactives: at the highest dose activation, negative = inhibition, usual class: activators | 320,000 tested, 2.8% active; note: % of control where 0% means no effect; nearly all actives have a fitted effect of over 60% in size
#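 Stable Rab9-luc Huh7, 1500 cells/well, 2 h settle; cmpd in DMSO, 24 h, 37 °C/5% CO2; luciferase reagent 10 min RT; luminescence.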
# * hit, by the source's call; ? = inconclusive; . = no result given; [ ] = another dose, or the depositor's remark. Unless noted, calls come from the whole dose curve; as a rule, active = well fitted curve in the direction sought with a large enough effect; inconclusive = small, poorly fitted or top-dose-only effect, or another doubt; inactive = no such curve, though single readings can be large; an effect the other way counts as inactive or inconclusive. Potency is the fitted concentration of half-maximal effect.
SMILES,NPC1 promoter act,uPA generation,SMN2 splice enh,ELG1 genotoxic,FLuc modulator,Rab9 prom act
N#C/C(=C\c1ccc(Sc2ccccc2)o1)c1nc2ccccc2[nH]1,2.8µM*,-8%,11µM*,?,2.7µM*,2.2µM*
Brc1ccc(-c2ccc(/C=N/Nc3nc4ccccc4[nH]3)o2)cc1,?,10µM*,7.9µM*,?,0.85µM*,?
Cc1nn(Cc2c(Cl)cccc2Cl)c(C)c1NC(=O)c1cc(C(C)C)on1,1%,3.2µM*,3.5µM*,-4%,-1%,0%
COc1ccc(CC2(CO)CCN(Cc3cccnc3)CC2)cc1,-1%,-7%,.,5%,15µM*,?
CCOC(=O)c1cnc(SCC(=O)c2ccccc2)nc1N,3.2µM*,-6%,13µM*,21µM*,2.1µM*,1.6µM*
O=C(Nc1cccnc1)c1cnn2c1NC(=C1CC1)C=C2C(F)F,.,.,.,.,-1%,.
COc1ccc(Cl)cc1NC(=O)c1cnc2sc(N3CCOCC3)nn2c1=O,.,.,.,.,-3%,.
O=C(CSc1ccc2nnc(-c3ccc(F)cc3)n2n1)N1CCOCC1,.,-2%,.,.,.,.
Cc1ccc(-n2ncc3c(NCCO)ncnc32)cc1Cl,.,.,.,.,6µM*,.
CC(C)c1ccc2oc(-c3ccc(N)cc3)nc2c1,0.56µM*,.,.,?,0.19µM*,0.56µM*
CCOc1ccc(NC(=O)Cn2ncc3c2-c2cc(C)ccc2OC3)cc1,.,.,-2%,.,5%,.
CCCc1ccc(C(=O)NC(=O)c2ccccc2O)cc1,?,-5%,.,6%,0.6µM*,?
COc1ccc(/C=C2\SC(=S)N(CC(=O)OCC(=O)Nc3ccc([N+](=O)[O-])cc3OC)C2=O)cc1,5%,2%,5%,3%,24µM*,13%
C=CCn1c(-c2cccs2)nc2ccccc21,6%,0%,7%,13%,?,11%
Cc1cc(-c2ccccc2)n2ncc(-c3ccccc3)c2n1,2.8µM*,-9%,-52%,0.21µM*,0.19µM*,0.5µM*
CC(=O)Nc1ccc(NC(=O)c2ccc(CSc3ccccc3)o2)cc1,-2%,-2%,-48%,-5%,-5%,-3%
Cc1ccc2c(=O)cc(C(=O)Nc3sc4c(c3C(=O)NCc3ccco3)CCCC4)oc2c1C,.,.,4%,.,-1%,.
COc1ccc(CCc2nnc(CCC(=O)NCc3cc(C(C)C)no3)o2)cc1,27%,6%,?,?,17µM*,?
COC(=O)Cc1c(C)c2ccc(OCC(=O)N3CCCC(C)C3)c(C)c2oc1=O (configuration not stated),-2%,-16%,.,-11%,3%,-6%
CCOc1ccc2nc(NS(C)(=O)=O)sc2c1,7%,-2%,14µM*,?,17µM*,1%
CCCCCN1C(C(=O)c2ccccc2)=C(NC(=O)c2ccc(OC)c(OC)c2)c2ccccc2S1(=O)=O,.,.,-96%,.,2%,.
Cc1cc(C(F)(F)F)n2ncc(-c3cccc(Br)c3)c2n1,12%,11%,8%,-3%,4%,9%
O=S1(=O)c2cccc3cccc(c23)N1Cc1nnc(-c2ccccc2Br)o1,3%,-8%,-45%,-2%,-1%,3%
O=C(NCc1ccc(-c2nc3ccccc3s2)cc1)c1ccco1,?,-2%,14%,14%,6µM*,?
C(=N/n1c2ccccc2c2ccccc21)/c1ccco1,-5%,6%,?,-9%,0%,-2%
SMILES,NPC1 promoter act,uPA generation,SMN2 splice enh,ELG1 genotoxic,FLuc modulator,Rab9 prom act
N#C/C(C(=O)N1CCOCC1)=C1\Nc2ccccc2S1,17%,1%,?,?,17µM*,9%
CCc1cc(C(=O)Nc2ccc(OC)nc2)sc1C,13%,-3%,.,9%,21µM*,-34%
CCc1cccc(-n2c(=O)c3cccnc3n2CC(=O)Nc2ccc(OC)c(Cl)c2)c1,.,.,.,.,-7%,.
Cc1ccc(N2CCn3c2nc2c3c(=O)n(C/C=C/c3ccccc3)c(=O)n2C)cc1C,.,.,.,.,-14%,.
CSc1ccccc1NC(=O)CN(C)C(=O)C(C)SCc1nc2sc(C)c(C)c2c(=O)[nH]1 (configuration not stated),.,-9%,.,.,.,.
O=C(Nc1ccccc1Cl)c1cc2c(-c3ccccc3)nn(-c3ccccc3)c2s1,.,.,-6%,.,1%,.
O=C(COCc1cc(-c2cccs2)on1)Nc1ccc(OC(F)(F)F)cc1,.,.,.,.,5%,.
O=C1CN(C(=O)COc2ccc(Cl)cc2)C(c2ccc(F)cc2)c2cc(Br)ccc2N1 (configuration not stated),.,.,-10%,.,-1%,.
CCc1nnc(NC(=O)c2sc3nc4cc(C)ccc4cc3c2N)s1,13%,.,-9%,-2%,9.5µM*,17%
COc1ccccc1N1CCN(CCCNC(=O)c2nnc(Cc3c(F)cccc3Cl)o2)CC1,.,.,-26%,.,2%,.
COCCn1c(C)cc(C(=O)COC(=O)c2ccc3ncsc3c2)c1C,2.8µM*,-6%,15%,?,6.7µM*,2.8µM*
Nc1nc(N2CCN(C(=O)c3ccco3)CC2)nc2ccc(Br)cc12,2µM*,-23%,7.9µM*,?,9.5µM*,1.1µM*
CCCCc1cc(=O)oc2cc(C)cc(OCC(=O)Nc3ccccn3)c12,2µM*,?,.,?,8.5µM*,2.5µM*
CC(=O)Oc1ccc(/C=C2/Oc3ccccc3C2=O)cc1,17%,-8%,.,?,3.8µM*,13%
Cc1onc(-c2ccccc2Cl)c1C(=O)N1CCN(c2cccc(Cl)c2)CC1,-21%,2.2µM*,-62%,-8%,7%,-12%
CC(=O)NC(c1ccco1)c1cc(Cl)c2ccc(N(C)C)nc2c1O (configuration not stated),5%,.,.,.,-22%,7%
O=C(c1ccc(CSc2nc3ccncc3n2Cc2ccccc2F)cc1)N1CCCCC1,.,.,-20%,.,?,.
CC1(C)C=Cc2cc3ccc(=O)oc3cc2O1,?,-4%,14µM*,?,11µM*,?
COc1ccccc1CCNC(=O)C(=O)c1cn(CC(=O)N2CCOCC2)c2ccccc12,15%,-3%,.,10%,24µM*,18%
COc1ccc(-n2ncc3c(NCCN4CCOCC4)ncnc32)cc1,28%,0%,-8%,15µM*,15µM*,?
COC(=O)C(C(=O)OC)[C@@H](NC(=O)OCc1ccccc1)c1ccccc1,.,.,8%,.,.,.
CCN(C(=O)CN(C)S(=O)(=O)c1ccc2c(c1)n(C)c(=O)c(=O)n2C)c1cccc(C)c1,.,.,-10%,.,-4%,.
Cn1c(SCc2ccccc2F)nc2cccnc21,1.4µM*,.,13µM*,?,9.5µM*,2.2µM*
COC(=O)c1ccccc1NC(=O)Nc1cccnc1,11%,-1%,9%,0%,15µM*,4%
COc1ccc2ccccc2c1/C=N/NC(=O)c1ccccc1F,2%,1%,.,0%,21µM*,-2%
C=CCc1ccc(OCCCCNC2CCCC2)c(OC)c1,-4%,-9%,-27%,-11%,0%,-15%
